MCF10A rereplic – induces DNA re-replication in MCF 10a normal breast cells. MCF 10A DNA re-replication, Hoechst nuclear intensity, 48 h. Potency, µM (titrated, usually from 46.1 µM), for the others: at the top dose activity, positive = re-replication, usual class: activators. hit rate 2.9% among 350,000; note: % of control where 0% means no effect; nearly all actives have a fitted effect of over 50% in size
KB-3-1 tox – KB-3-1 parental cell cytotoxicity | AID 1347075 | hit rate 1.4% among 400,000 | KB-3-1 viability, CellTiter-Glo ATP luminescence, 72 h | Potency, µM (doses to about 46.1 µM), actives largely listed as cytotoxic; note: % is set by controls: 0 for no effect and ±100 for the full control effect; nearly all actives have a fitted effect of over 60% in size
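Parental KB-3-1 adenocarcinoma cells in phenol-red-free DMEM with 10% FBS were pin-treated with compounds at several concentrations, incubated 72 h at 37 °C, and viability read by CellTiter-Glo luminescence; concentration-effect curves were fitted after normalization.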
KB-V1 MDR tox – kills drug-selected multidrug resistant KB-V1 cells | KB-V1 MDR cells viability, CellTiter-Glo, 72 h | Potency, µM (titrated, usually from 46.1 µM), hits mostly cytotoxic | hit rate 3.4% among 400,000 | AID 1347076; note: % is set by controls: 0 for no effect and ±100 for the full control effect; nearly all actives have a fitted effect of over 60% in size
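Luminescent ATP read-out (CellTiter-Glo, 10 min) measures survival of drug-selected KB-V1 MDR cells after 72 h, 37 degrees C compound exposure. Medium: phenol-red-free DMEM, 10% FBS. Values from fitted concentration-response curves.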
PINK1 expr mod – PINK1 expression modulation; PINK1 immunofluorescence, high-content cytometry, 24 h; Potency, µM (doses to about 76.6 µM), inactives show top-dose activation (PINK1 increase), most hits filed as activators; hit rate 0.2% among 410,000; active = well fitted activation curve with a large enough effect; inconclusive = small, poorly fitted or top-dose-only effect; cell line not stated here; note: % of control where 0% means no effect; nearly all actives have a fitted effect of over 65% in size
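Readout is PINK1 immunofluorescence, quantified alongside mitochondrial, cell and nuclear markers by laser-scanning microplate cytometry. Cells from a stable line were exposed to compound titrations (5 concentrations) for 24 hours, with CCCP controls.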
SW480 rereplic – induces DNA re-replication in SW480 colon adenocarcinoma cells | AID 624297 | SW480 DNA re-replication, Hoechst DNA content imaging, 48 h | Potency, µM (series often up to 46.1 µM), for inactives: at the highest dose re-replication activation, actives largely listed as activators | hit rate 1.8% among 340,000; note: % of control where 0% means no effect; nearly all actives have a fitted effect of over 55% in size
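Quantitative HTS format with DMSO vehicle controls; 48 hr drug incubation at 37 C, then 40 min Hoechst staining and scanning imager measurement at 405 nm excitation.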
* = called active by the depositor; i = inactive; u = inconclusive; x = not tested or not shown; [ ] = another dose, or the depositor's remark. Only some compounds are listed: those with a hit (about 6.7% of all), similar ones and a draw of the others. Unless noted, calls come from the whole dose curve; as a rule, active = well fitted curve in the direction sought with a large enough effect; inconclusive = small, poorly fitted or top-dose-only effect, or another doubt; inactive = no such curve, though single readings can be large; an effect the other way counts as inactive or inconclusive. Potency is the fitted concentration of half-maximal effect.

SMILES | MCF10A rereplic | KB-3-1 tox | KB-V1 MDR tox | PINK1 expr mod | SW480 rereplic
CC(C)(C)c1ccc(CC(=O)N2CCC2(C)C(=O)NCc2cccs2)cc1 (configuration not stated) | x | i | u | 2% | x
Cc1cc(C)n(-c2nc3ccccc3nc2N2CCCC2)n1 | 0% | i | 13µM* | 2%[38.3 µM] | -10%
O=C(CN1CCN(S(=O)(=O)c2ccccc2)CC1)Nc1ccccc1C(=O)c1ccccc1 | 7% | u | 3.7µM* | 0% | -3%
CC1CCc2c(sc3ncn4c(SCC(=O)NCc5ccco5)nnc4c23)C1 (configuration not stated) | -8% | i | i | x | -2%
CC(Oc1ccc(C(=O)c2ccccc2)cc1)C(=O)N1CCOCC1 (configuration not stated) | 2% | i | i | 6% | -2%
O=C(NNC(=S)Nc1cccc(C(F)(F)F)c1)c1ccc(Cl)cc1Cl | 13µM* | u | 18µM* | u | u
O=C(NNC(=O)c1cc(Cl)ccc1O)c1cccc(S(=O)(=O)N2CCOCC2)c1 | 8% | u | i | -1% | u
CCOC(=O)c1c(NC(=O)c2ccn(CC)n2)sc2c1CCCC2 | u | i | i | 10µM* | u
Cc1cccc(-n2c(C)nc3cc(C(=O)NCc4ccc5c(c4)OCO5)ccc32)c1 | -68% | i | 16µM* | 4% | u
Cc1ccccc1OCC(=O)Nc1ccccc1C(=O)N1CCCCC1 | 16% | i | u | 2% | 0%
Cc1ccnc2ccc([N+](=O)[O-])cc12 | x | i | u | x | x
CC(C)Oc1ccc(C(=O)CCN2CCCCC2)cc1 | 23µM* | i | i | 0% | u
COc1ccc(/C=C2\C(=O)c3ccccc3OC2c2ccccc2)cc1 (configuration not stated) | 10µM* | u | 7.3µM* | 11% | u
COc1ccccc1OCCNC(=O)CNC(=O)c1ccc(C(C)(C)C)cc1 | 1% | i | i | -1% | u
CCOC(=O)c1cccc(NC(=O)CC2C(=O)N(c3ccccc3)C(=O)N2Cc2ccco2)c1 (configuration not stated) | x | x | x | 0% | x
Cc1cc(NC(=O)CCC(=O)N(c2ccccc2)C(C(=O)NC2CCCC2)c2ccccc2F)no1 (configuration not stated) | -5% | i | u | -1% | -2%
CC1=NN(C(=O)c2ccc(Cn3nc(C)cc3C)o2)C(O)(C(F)(F)F)C1 (configuration not stated) | 2.3µM* | i | i | 6%[38.3 µM] | 3.7µM*
CCOC(=O)c1cnc(SC)nc1N | -3% | i | u | 0% | 1%
COc1cc(C(=O)OCC(=O)c2cc(C)n(C)c2C)cc(OC)c1OC | u | u | 5.2µM* | 7% | u
COc1ccc(N2CCN(Cc3nc4ccsc4c(=O)[nH]3)CC2)cc1 | -8% | i | i | u | 2%
Cc1ccc2c(c1C)NC(=O)CC2c1ccc(Cl)cc1Cl (configuration not stated) | x | i | u | 2% | x
O=C(C1CCCCC1)N1C[C@@H](O)[C@H](n2cc(-c3ccc(F)cc3)nn2)C[C@@H]1c1ccc(Cl)cc1 | x | u | u | 5% | x
Cc1ccc(CNC(=O)CCCn2c(=O)c3ccccc3n(Cc3ccc(Cl)cc3)c2=O)cc1 | x | i | i | 0% | x
CCOC(=O)c1sc2nc(-c3ccco3)c3c(c2c1N)CC(C)(C)OC3 | 23µM* | i | 12µM* | 9% | 125%
CCOC(=O)c1c(C)c(C(=O)NCc2ccccn2)c(C)n1CC | 18% | i | 16µM* | -1%[38.3 µM] | u
SMILES | MCF10A rereplic | KB-3-1 tox | KB-V1 MDR tox | PINK1 expr mod | SW480 rereplic
COC(=O)c1cn(NC(=O)c2ccc(OC)c(OC)c2)c(=O)c2ccccc12 | -9% | i | i | u | -5%
Cc1cc(C(=O)CSc2cccc[n+]2[O-])c(C)n1-c1ccc(OC(F)F)cc1 | -6% | i | i | 3% | -5%
C#CCn1c(S(=O)(=O)Cc2ccc(F)cc2)nc(-c2ccccc2)c1-c1ccccc1 | u | 16µM* | 5.2µM* | -5%[38.3 µM] | u
CCc1nnc(NC(=O)c2oc3cc(C)c(C)cc3c2C)s1 | 5% | u | i | 2% | 0.52µM*
O=C1CC(c2cc(Br)ccc2F)c2cc3c(cc2N1)CCC3 (configuration not stated) | 1.5µM* | 1.6µM* | u | 7%[38.3 µM] | 1.2µM*
CCn1nnc(NC(=O)c2ccccc2Br)n1 | -1% | i | i | -1%[38.3 µM] | -2%
COc1cc(/C=C2/C(=N)N3C(=NC2=O)SN=C3S(C)(=O)=O)ccc1OS(=O)(=O)c1ccc(C)cc1 | u | i | i | 2% | u
CCSc1nc(C)c(C)c(=O)[nH]1 | 4% | i | i | 0% | -9%
CCN(CC(=O)Nc1ccc(NC(C)=O)cc1)C(=O)/C=C/c1cn(-c2ccccc2)nc1-c1cccs1 | u | i | i | 7% | 5%
COc1ccccc1N1CCN(C(=O)Cn2ncc3c(=O)oc4ccccc4c32)CC1 | x | i | i | 5% | x
COc1ccc(C(C)=O)cc1COC(=O)Cc1n[nH]c(=O)c2ccccc12 | 6% | i | 13µM* | u | -3%
Cc1nc(N2CCC(C)CC2)c2c(C)c(C(=O)Nc3ccccc3C(F)(F)F)sc2n1 | 9.2µM* | i | i | u | 1%
CCN(CC)C(=O)Cn1cc(C(=O)C(=O)Nc2ccc3c(c2)OCO3)c2ccccc21 | x | i | i | 1% | x
O=S(=O)(Nc1ccc2c(c1)nc1n2CCN(Cc2ccccc2)C1)c1ccccc1 | 26% | u | 2.6µM* | 1% | 7%
CCN1C(=O)c2ccccc2S(=O)c2ccc(C(=O)N3CCN(c4cccc(C)c4)C(C)C3)cc21 (configuration not stated) | x | 18µM* | i | 2% | x
Cc1ccc(NC(=O)C2CCN(S(=O)(=O)c3ccc(C(C)(C)C)cc3)CC2)cc1S(=O)(=O)N1CCOCC1 | 12% | i | i | 1% | -7%
Cc1nn(Cc2ccccc2)c(C)c1C(=O)N1CCN(S(=O)(=O)/C=C/c2ccccc2)CC1 | -1% | i | i | 0% | -4%
Cc1ccc(/C=C2\CCC3=C2OC(N)=C(C#N)C3c2ccc(C)cc2)cc1 (configuration not stated) | 2.9µM* | i | i | u | 11µM*
O=S(=O)(c1ccccc1)c1nc(-c2ccccc2Cl)oc1NCCN1CCOCC1 | u | i | i | 28%[38.3 µM] | 9%
COC(=O)[C@@]12C[C@@H](CC(=O)NCC34CC5CC(CC(C5)C3)C4)C(=O)N(CCc3ccc(OC)c(OC)c3)C1=CCC(C)(C)C2 | x | u | 23µM* | x | x
CC(=O)N1Cc2cc(C(=O)NCC(F)(F)F)nc(-c3cccc(-c4cccnc4)c3)c2[C@@H]1CCO | x | 4.1µM* | i | 9% | x
COc1cccc(/C=N/NC(=O)c2[nH]nc3c2CCc2ccccc2-3)c1 | u | 10µM* | u | -1% | u
